Laboratory results as given in publication PMC11006913.

Target: VAX1 (Homo sapiens, UniProt Q5SQQ9 86-172)
Test: PBM; 200 nM protein, PBS
Conditions: dsDNA, one strand shown

Sequence of VAX1 (Homo sapiens, UniProt Q5SQQ9 86-172) (Q5SQQ9 86-172): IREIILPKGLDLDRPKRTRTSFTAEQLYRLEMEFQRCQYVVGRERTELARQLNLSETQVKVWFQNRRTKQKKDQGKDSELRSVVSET

Row | Sequence | binding signal
1 | GGTCTCCA | 7.04 upbm affinity estimate (log intensity, higher = more binding, comparable within an allelic series)
2 | CGCGGCAC | 6.77 upbm affinity estimate (log intensity, higher = more binding, comparable within an allelic series)
3 | CCGGCTTC | 6.96 upbm affinity estimate (log intensity, higher = more binding, comparable within an allelic series)
4 | TTATGGAA | 9.61 upbm affinity estimate (log intensity, higher = more binding, comparable within an allelic series)
5 | CGGAGACC | 6.9 upbm affinity estimate (log intensity, higher = more binding, comparable within an allelic series)
6 | AGCCATTA | 11.7 upbm affinity estimate (log intensity, higher = more binding, comparable within an allelic series)
7 | CGGCAAGA | 7.12 upbm affinity estimate (log intensity, higher = more binding, comparable within an allelic series)
8 | ACCCTCGC | 7.12 upbm affinity estimate (log intensity, higher = more binding, comparable within an allelic series)
9 | GATTTAGA | 9.33 upbm affinity estimate (log intensity, higher = more binding, comparable within an allelic series)
10 | GCGGGAGC | 7.11 upbm affinity estimate (log intensity, higher = more binding, comparable within an allelic series)
11 | AGCCGGTG | 7.24 upbm affinity estimate (log intensity, higher = more binding, comparable within an allelic series)
12 | ATATGGAC | 9.25 upbm affinity estimate (log intensity, higher = more binding, comparable within an allelic series)
13 | AGCCTCCG | 6.91 upbm affinity estimate (log intensity, higher = more binding, comparable within an allelic series)
14 | AGTCAGGG | 7.19 upbm affinity estimate (log intensity, higher = more binding, comparable within an allelic series)
15 | GGCTAAAC | 9.05 upbm affinity estimate (log intensity, higher = more binding, comparable within an allelic series)
16 | CCGGTGCC | 7.09 upbm affinity estimate (log intensity, higher = more binding, comparable within an allelic series)
17 | ACTAACGA | 9.28 upbm affinity estimate (log intensity, higher = more binding, comparable within an allelic series)
18 | ACGCATAA | 9.35 upbm affinity estimate (log intensity, higher = more binding, comparable within an allelic series)
19 | GTCGAGCA | 7.29 upbm affinity estimate (log intensity, higher = more binding, comparable within an allelic series)
20 | AGATGAGC | 8.9 upbm affinity estimate (log intensity, higher = more binding, comparable within an allelic series)

Row | Sequence | binding signal
21 | TATAAAGA | 9.93 upbm affinity estimate (log intensity, higher = more binding, comparable within an allelic series)
22 | AATTGACG | 10.6 upbm affinity estimate (log intensity, higher = more binding, comparable within an allelic series)
23 | CCGGCAGC | 7.15 upbm affinity estimate (log intensity, higher = more binding, comparable within an allelic series)
24 | ATTATTCC | 10.3 upbm affinity estimate (log intensity, higher = more binding, comparable within an allelic series)
25 | AGGCGGGA | 6.99 upbm affinity estimate (log intensity, higher = more binding, comparable within an allelic series)
26 | ACTAAAGA | 9.49 upbm affinity estimate (log intensity, higher = more binding, comparable within an allelic series)
27 | CGCTAGCG | 7.32 upbm affinity estimate (log intensity, higher = more binding, comparable within an allelic series)
28 | AAATTAGC | 11.9 upbm affinity estimate (log intensity, higher = more binding, comparable within an allelic series)
29 | AAGGTCAT | 9.64 upbm affinity estimate (log intensity, higher = more binding, comparable within an allelic series)
30 | AGGTAAAT | 10.4 upbm affinity estimate (log intensity, higher = more binding, comparable within an allelic series)
31 | ATATGTCC | 9.38 upbm affinity estimate (log intensity, higher = more binding, comparable within an allelic series)
32 | CGTTGGGC | 7.21 upbm affinity estimate (log intensity, higher = more binding, comparable within an allelic series)
33 | AGGGTCAG | 7.22 upbm affinity estimate (log intensity, higher = more binding, comparable within an allelic series)
34 | CGACTCCG | 6.81 upbm affinity estimate (log intensity, higher = more binding, comparable within an allelic series)
35 | ATATTACC | 11.5 upbm affinity estimate (log intensity, higher = more binding, comparable within an allelic series)
36 | AGCCCGTG | 7.01 upbm affinity estimate (log intensity, higher = more binding, comparable within an allelic series)
37 | GAGAATCC | 6.95 upbm affinity estimate (log intensity, higher = more binding, comparable within an allelic series)
38 | CAGCCGTA | 7.32 upbm affinity estimate (log intensity, higher = more binding, comparable within an allelic series)
39 | GGTATACC | 7.63 upbm affinity estimate (log intensity, higher = more binding, comparable within an allelic series)

Target: VAX1 (Homo sapiens, UniProt Q5SQQ9 86-172, T142I)
Test: PBM; 200 nM protein, PBS
Conditions: dsDNA, one strand shown

Sequence of VAX1 (Homo sapiens, UniProt Q5SQQ9 86-172, T142I) (Q5SQQ9 86-172 T142I): as the sequence (Q5SQQ9 86-172) above, with T57I counted along it

Row | Sequence | binding signal
40 | GGTCTCCA | 7.37 upbm affinity estimate (log intensity, higher = more binding, comparable within an allelic series)
41 | CGCGGCAC | 7.02 upbm affinity estimate (log intensity, higher = more binding, comparable within an allelic series)
42 | CCGGCTTC | 7.09 upbm affinity estimate (log intensity, higher = more binding, comparable within an allelic series)
43 | TTATGGAA | 9.32 upbm affinity estimate (log intensity, higher = more binding, comparable within an allelic series)
44 | CGGAGACC | 7.22 upbm affinity estimate (log intensity, higher = more binding, comparable within an allelic series)
45 | AGCCATTA | 11.3 upbm affinity estimate (log intensity, higher = more binding, comparable within an allelic series)
46 | CGGCAAGA | 7.22 upbm affinity estimate (log intensity, higher = more binding, comparable within an allelic series)
47 | ACCCTCGC | 7.19 upbm affinity estimate (log intensity, higher = more binding, comparable within an allelic series)
48 | GATTTAGA | 9.17 upbm affinity estimate (log intensity, higher = more binding, comparable within an allelic series)
49 | GCGGGAGC | 7.36 upbm affinity estimate (log intensity, higher = more binding, comparable within an allelic series)
50 | AGCCGGTG | 7.45 upbm affinity estimate (log intensity, higher = more binding, comparable within an allelic series)
51 | ATATGGAC | 8.78 upbm affinity estimate (log intensity, higher = more binding, comparable within an allelic series)
52 | AGCCTCCG | 7 upbm affinity estimate (log intensity, higher = more binding, comparable within an allelic series)
53 | AGTCAGGG | 7.36 upbm affinity estimate (log intensity, higher = more binding, comparable within an allelic series)
54 | CCGGTGCC | 7.25 upbm affinity estimate (log intensity, higher = more binding, comparable within an allelic series)
55 | ACTAACGA | 8.88 upbm affinity estimate (log intensity, higher = more binding, comparable within an allelic series)
56 | ACGCATAA | 8.83 upbm affinity estimate (log intensity, higher = more binding, comparable within an allelic series)
57 | GTCGAGCA | 7.31 upbm affinity estimate (log intensity, higher = more binding, comparable within an allelic series)
58 | TATAAAGA | 9.32 upbm affinity estimate (log intensity, higher = more binding, comparable within an allelic series)

Row | Sequence | binding signal
59 | AATTGACG | 10.1 upbm affinity estimate (log intensity, higher = more binding, comparable within an allelic series)
60 | CCGGCAGC | 7.15 upbm affinity estimate (log intensity, higher = more binding, comparable within an allelic series)
61 | ATTATTCC | 10.1 upbm affinity estimate (log intensity, higher = more binding, comparable within an allelic series)
62 | AGGCGGGA | 7.2 upbm affinity estimate (log intensity, higher = more binding, comparable within an allelic series)
63 | ACTAAAGA | 9.21 upbm affinity estimate (log intensity, higher = more binding, comparable within an allelic series)
64 | CGCTAGCG | 7.37 upbm affinity estimate (log intensity, higher = more binding, comparable within an allelic series)
65 | AAATTAGC | 11.5 upbm affinity estimate (log intensity, higher = more binding, comparable within an allelic series)
66 | AAGGTCAT | 9.26 upbm affinity estimate (log intensity, higher = more binding, comparable within an allelic series)
67 | AGGTAAAT | 10.2 upbm affinity estimate (log intensity, higher = more binding, comparable within an allelic series)
68 | ATATGTCC | 8.89 upbm affinity estimate (log intensity, higher = more binding, comparable within an allelic series)
69 | CGTTGGGC | 7.31 upbm affinity estimate (log intensity, higher = more binding, comparable within an allelic series)
70 | AGGGTCAG | 7.35 upbm affinity estimate (log intensity, higher = more binding, comparable within an allelic series)
71 | CGACTCCG | 7.11 upbm affinity estimate (log intensity, higher = more binding, comparable within an allelic series)
72 | ATATTACC | 11.2 upbm affinity estimate (log intensity, higher = more binding, comparable within an allelic series)
73 | AGCCCGTG | 7.09 upbm affinity estimate (log intensity, higher = more binding, comparable within an allelic series)
74 | GAGAATCC | 7.22 upbm affinity estimate (log intensity, higher = more binding, comparable within an allelic series)
75 | CAGCCGTA | 7.28 upbm affinity estimate (log intensity, higher = more binding, comparable within an allelic series)
76 | GGTATACC | 7.37 upbm affinity estimate (log intensity, higher = more binding, comparable within an allelic series)

Target: VAX1 (Homo sapiens, UniProt Q5SQQ9 86-172, K157R)
Test: PBM; 200 nM protein, PBS
Conditions: dsDNA, one strand shown

Sequence of VAX1 (Homo sapiens, UniProt Q5SQQ9 86-172, K157R) (Q5SQQ9 86-172 K157R): as the sequence (Q5SQQ9 86-172) above, with K72R counted along it

Row | Sequence | binding signal
77 | GGTCTCCA | 7.2 upbm affinity estimate (log intensity, higher = more binding, comparable within an allelic series)
78 | CGCGGCAC | 7.21 upbm affinity estimate (log intensity, higher = more binding, comparable within an allelic series)
79 | CCGGCTTC | 6.93 upbm affinity estimate (log intensity, higher = more binding, comparable within an allelic series)
80 | TTATGGAA | 9.34 upbm affinity estimate (log intensity, higher = more binding, comparable within an allelic series)
81 | CGGAGACC | 7.28 upbm affinity estimate (log intensity, higher = more binding, comparable within an allelic series)
82 | AGCCATTA | 11.2 upbm affinity estimate (log intensity, higher = more binding, comparable within an allelic series)
83 | CGGCAAGA | 7.11 upbm affinity estimate (log intensity, higher = more binding, comparable within an allelic series)
84 | ACCCTCGC | 7.13 upbm affinity estimate (log intensity, higher = more binding, comparable within an allelic series)
85 | GATTTAGA | 9.1 upbm affinity estimate (log intensity, higher = more binding, comparable within an allelic series)
86 | GCGGGAGC | 7.04 upbm affinity estimate (log intensity, higher = more binding, comparable within an allelic series)
87 | AGCCGGTG | 7.26 upbm affinity estimate (log intensity, higher = more binding, comparable within an allelic series)
88 | ATATGGAC | 8.81 upbm affinity estimate (log intensity, higher = more binding, comparable within an allelic series)
89 | AGCCTCCG | 6.91 upbm affinity estimate (log intensity, higher = more binding, comparable within an allelic series)
90 | AGTCAGGG | 7.15 upbm affinity estimate (log intensity, higher = more binding, comparable within an allelic series)
91 | GGCTAAAC | 8.95 upbm affinity estimate (log intensity, higher = more binding, comparable within an allelic series)
92 | CCGGTGCC | 7.13 upbm affinity estimate (log intensity, higher = more binding, comparable within an allelic series)
93 | ACTAACGA | 9.23 upbm affinity estimate (log intensity, higher = more binding, comparable within an allelic series)
94 | ACGCATAA | 8.87 upbm affinity estimate (log intensity, higher = more binding, comparable within an allelic series)
95 | GTCGAGCA | 7.41 upbm affinity estimate (log intensity, higher = more binding, comparable within an allelic series)
96 | AGATGAGC | 8.88 upbm affinity estimate (log intensity, higher = more binding, comparable within an allelic series)

Row | Sequence | binding signal
97 | TATAAAGA | 9.28 upbm affinity estimate (log intensity, higher = more binding, comparable within an allelic series)
98 | AATTGACG | 10.2 upbm affinity estimate (log intensity, higher = more binding, comparable within an allelic series)
99 | CCGGCAGC | 7.17 upbm affinity estimate (log intensity, higher = more binding, comparable within an allelic series)
100 | ATTATTCC | 10.1 upbm affinity estimate (log intensity, higher = more binding, comparable within an allelic series)
101 | AGGCGGGA | 7.24 upbm affinity estimate (log intensity, higher = more binding, comparable within an allelic series)
102 | ACTAAAGA | 9.23 upbm affinity estimate (log intensity, higher = more binding, comparable within an allelic series)
103 | CGCTAGCG | 7.28 upbm affinity estimate (log intensity, higher = more binding, comparable within an allelic series)
104 | AAATTAGC | 11.6 upbm affinity estimate (log intensity, higher = more binding, comparable within an allelic series)
105 | AAGGTCAT | 9.4 upbm affinity estimate (log intensity, higher = more binding, comparable within an allelic series)
106 | AGGTAAAT | 10.2 upbm affinity estimate (log intensity, higher = more binding, comparable within an allelic series)
107 | ATATGTCC | 9.07 upbm affinity estimate (log intensity, higher = more binding, comparable within an allelic series)
108 | CGTTGGGC | 7.23 upbm affinity estimate (log intensity, higher = more binding, comparable within an allelic series)
109 | AGGGTCAG | 7.25 upbm affinity estimate (log intensity, higher = more binding, comparable within an allelic series)
110 | CGACTCCG | 7.09 upbm affinity estimate (log intensity, higher = more binding, comparable within an allelic series)
111 | ATATTACC | 11.4 upbm affinity estimate (log intensity, higher = more binding, comparable within an allelic series)
112 | AGCCCGTG | 7.28 upbm affinity estimate (log intensity, higher = more binding, comparable within an allelic series)
113 | GAGAATCC | 7.13 upbm affinity estimate (log intensity, higher = more binding, comparable within an allelic series)
114 | CAGCCGTA | 7.24 upbm affinity estimate (log intensity, higher = more binding, comparable within an allelic series)
115 | GGTATACC | 7.24 upbm affinity estimate (log intensity, higher = more binding, comparable within an allelic series)
